Inconclusive results are not listed. Activity calls are given as the source filed them. Unless noted, calls follow the shape of the dose curve; as a rule, active = well fitted curve in the direction sought with a large enough effect; inconclusive = small, poorly fitted or top-dose-only effect, or another doubt; inactive = no such curve, though single readings can be large; an effect the other way counts as inactive or inconclusive.

Experimental findings from PubChem BioAssay (NCATS) are described below.

A short description of assay [1]: qHTS for Inhibitors of the Functional Ribonucleoprotein Complex (vRNP) of Lymphocytic Choriomeningitis Arenaviruses (LCMV): Viability assay - alamar blue signal for LCMV Primary Screen (AID 1347085; calls by dose curve; tested in HEK293 reporter line; also: nearly all actives have a fitted effect of over 80% in size; also: potency is read from the fitted curve at half-maximal effect). In general terms: Quantitative high-throughput screening tests each substance at several concentrations.
Assay [2] addresses Nucleoprotein (Lymphocytic choriomeningitis virus (strain Armstrong)) (UniProt P09992). The assay is described as follows: qHTS for Inhibitors of the Functional Ribonucleoprotein Complex (vRNP) of Lymphocytic Choriomeningitis Arenaviruses (LCMV): LCMV Primary Screen - GLuc reporter signal (AID 1347086; calls by dose curve; also: nearly all actives have a fitted effect of over 70% in size; also: potency is read from the fitted curve at half-maximal effect).
Assay [3] in a line: qHTS of pediatric cancer cell lines to identify multiple opportunities for drug repurposing: Primary screen for TC32 cells (AID 1347089). Also: nearly all actives have a fitted effect of over 60% in size. Also: potency is read from the fitted curve at half-maximal effect. The method in brief:
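Luminescent CellTiter-Glo read-out of metabolically active TC32 cells after 48 h compound exposure. Primary: MIPE 11-point, 0.78 nM–46 µM; NPC 8-point, 0.59 nM–46 µM. Confirmatory: 11-point dilutions.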

Assay [4] is described as follows: qHTS of pediatric cancer cell lines to identify multiple opportunities for drug repurposing: Primary screen for DAOY cells (AID 1347090). Also: nearly all actives have a fitted effect of over 55% in size. Also: potency is read from the fitted curve at half-maximal effect. The method in brief: (§1)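 Eight- or eleven-point concentration series, 48 h treatment at 37 degrees C in growth media; readout CellTiter-Glo luminescence. Potency and efficacy were taken from the concentration-response curves.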

Assay [5] in a line: qHTS of pediatric cancer cell lines to identify multiple opportunities for drug repurposing: Primary screen for SJ-GBM2 cells (AID 1347091). Also: potency is read from the fitted curve at half-maximal effect. Put shortly:
as §1

A short description of assay [6]: qHTS of pediatric cancer cell lines to identify multiple opportunities for drug repurposing: Primary screen for SK-N-MC cells (AID 1347093). Also: potency is read from the fitted curve at half-maximal effect. Put shortly:
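Metabolically active cells were quantified by ATP-dependent luminescence (CellTiter-Glo, 15 min at room temperature) following 48 h treatment. Cells had been plated at 500-1,000 per well and settled for 5 h beforehand.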

The nature of assay [7]: qHTS of pediatric cancer cell lines to identify multiple opportunities for drug repurposing: Primary screen for BT-37 cells (AID 1347094). Also: potency is read from the fitted curve at half-maximal effect. The method in brief: (§2)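 Primary screen of approved and investigational compounds on cells in growth media at 37 degrees C, 5% CO2. MIPE set at 11-point and NPC set at 8-point dilutions; viability scored by ATP-based luminescence at 48 hours.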

A short description of assay [8]: qHTS of pediatric cancer cell lines to identify multiple opportunities for drug repurposing: Primary screen for NB-EBc1 cells (AID 1347095). Also: potency is read from the fitted curve at half-maximal effect. Put shortly: as §2
Assay [9] can be described thus: qHTS of pediatric cancer cell lines to identify multiple opportunities for drug repurposing: Primary screen for U-2 OS cells (AID 1347096). Also: nearly all actives have a fitted effect of over 50% in size. Also: potency is read from the fitted curve at half-maximal effect. Put shortly:
(§3)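 Cells (500-1,000/well) in growth media were settled 5 h at 37 degrees C, then given compounds for 48 h. Viability was read as CellTiter-Glo luminescence. Primary runs used MIPE at 11 points (0.78 nM-46 µM) and NPC at 8 points (0.59 nM-46 µM); follow-ups used 11 points.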

The nature of assay [10]: qHTS of pediatric cancer cell lines to identify multiple opportunities for drug repurposing: Primary screen for Saos-2 cells (AID 1347097). Also: nearly all actives have a fitted effect of over 40% in size. Also: potency is read from the fitted curve at half-maximal effect. The method in brief:
as §2

Assay [11] in a line: qHTS of pediatric cancer cell lines to identify multiple opportunities for drug repurposing: Primary screen for NB1643 cells (AID 1347099). Also: nearly all actives have a fitted effect of over 50% in size. Also: potency is read from the fitted curve at half-maximal effect. The method in brief: as §2
Assay [12] can be described thus: qHTS of pediatric cancer cell lines to identify multiple opportunities for drug repurposing: Primary screen for LAN-5 cells (AID 1347100). Also: potency is read from the fitted curve at half-maximal effect. Put shortly:
as §3

Assay [13] can be described thus: qHTS of pediatric cancer cell lines to identify multiple opportunities for drug repurposing: Primary screen for BT-12 cells (AID 1347101). Also: nearly all actives have a fitted effect of over 25% in size. Also: potency is read from the fitted curve at half-maximal effect. Put shortly:
(§4)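 Cells (500-1,000/well) rested 5 h, then received compounds for 48 h; metabolically active cells were measured by CellTiter-Glo luminescence. Final concentrations spanned up to 46 µM (MIPE, 11-point) or 0.59 nM-46 µM (NPC, 8-point) in primary screens, 11-point in follow-ups.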

Assay [14] is described as follows: qHTS of pediatric cancer cell lines to identify multiple opportunities for drug repurposing: Primary screen for Rh18 cells (AID 1347102). Also: nearly all actives have a fitted effect of over 65% in size. Also: potency is read from the fitted curve at half-maximal effect. Put shortly: as §3
Assay [15] is described as follows: qHTS of pediatric cancer cell lines to identify multiple opportunities for drug repurposing: Primary screen for MG 63 (6-TG R) cells (AID 1347105). Also: nearly all actives have a fitted effect of over 50% in size. Also: potency is read from the fitted curve at half-maximal effect. The method in brief: as §2
Assay [16] can be described thus: qHTS of pediatric cancer cell lines to identify multiple opportunities for drug repurposing: Primary screen for control Hh wild type fibroblast cells (AID 1347106). Also: nearly all actives have a fitted effect of over 55% in size. Also: potency is read from the fitted curve at half-maximal effect. Put shortly: as §3
Assay [17] can be described thus: qHTS of pediatric cancer cell lines to identify multiple opportunities for drug repurposing: Primary screen for A673 cells (AID 1347092). Also: nearly all actives have a fitted effect of over 45% in size. The method in brief: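 A673 cells (500-1,000 cells/well in growth media) were pre-incubated 5 h at 37 degrees C, then exposed to compounds for 48 h. Viability was read as CellTiter-Glo luminescence; concentration-response curves came directly from the primary screen.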

A short description of assay [18]: qHTS of pediatric cancer cell lines to identify multiple opportunities for drug repurposing: Primary screen for SK-N-SH cells (AID 1347098). Also: nearly all actives have a fitted effect of over 65% in size. Also: potency is read from the fitted curve at half-maximal effect. Put shortly:
as §4

Assay [19] is described as follows: qHTS of pediatric cancer cell lines to identify multiple opportunities for drug repurposing: Primary screen for OHS-50 cells (AID 1347103). Also: nearly all actives have a fitted effect of over 40% in size. Put shortly: as §4
A short description of assay [20]: qHTS of pediatric cancer cell lines to identify multiple opportunities for drug repurposing: Primary screen for RD cells (AID 1347104). Also: nearly all actives have a fitted effect of over 55% in size. Put shortly: as §2

Sequence of Nucleoprotein (Lymphocytic choriomeningitis virus (strain Armstrong)) (P09992 whole entry, looked up): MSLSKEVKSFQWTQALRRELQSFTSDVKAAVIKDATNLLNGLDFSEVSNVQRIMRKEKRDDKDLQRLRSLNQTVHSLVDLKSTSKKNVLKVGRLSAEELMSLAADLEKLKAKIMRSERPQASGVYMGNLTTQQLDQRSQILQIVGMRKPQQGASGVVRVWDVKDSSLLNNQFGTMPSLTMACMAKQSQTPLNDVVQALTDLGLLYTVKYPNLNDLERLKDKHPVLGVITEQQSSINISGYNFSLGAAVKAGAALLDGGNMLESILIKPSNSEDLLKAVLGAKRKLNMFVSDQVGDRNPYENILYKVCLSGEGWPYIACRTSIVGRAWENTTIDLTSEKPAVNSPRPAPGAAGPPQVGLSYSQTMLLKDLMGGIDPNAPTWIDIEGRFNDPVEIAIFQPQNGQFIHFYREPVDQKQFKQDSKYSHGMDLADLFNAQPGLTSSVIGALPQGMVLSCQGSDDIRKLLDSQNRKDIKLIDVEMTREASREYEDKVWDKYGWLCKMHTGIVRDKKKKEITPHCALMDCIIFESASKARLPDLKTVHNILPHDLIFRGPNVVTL

Turning to `CC(N[C@H]1C[C@H]1c1ccccc1)c1ccc2c(c1)OCCO2` (stereo not given in full), the Potency entry in [1], in [2], in assay [3], in assay [4], in assay [5] and in assay [6] was “inactive” each time. Also, the Potency result in assay [7], in assay [8], in [9], in assay [10], in assay [11] and in [12] was “inactive” in each case. For the same compound, the Potency entry in assay [13], in assay [14], in assay [15] and in [16] was “inactive” each time.

Take `C#C[C@]1(O)C=C[C@@H]2[C@@H]3CCC4=CC(=O)CC[C@@H]4[C@H]3CC[C@@]21CC`: the Potency entry in assay [1], in assay [2], in [3], in assay [4], in [5] and in assay [17] was “inactive” each time. Moreover, the Potency entry in [7], in assay [9], in assay [10], in assay [18], in assay [12] and in [14] was “inactive” in each case. Besides, the Potency result in [19], in [20], in [15] and in assay [16] was “inactive” in each case. For the same compound, in [11], the Potency was 8330 nM (active).

With `CC[C@@H]1[C@@H](C)O[C@@](O)([C@@H](C)[C@H](O)[C@H](C)[C@H]2OC(=O)C=CC=C[C@@H](C)[C@@H]([C@@H](C)[C@@H](O)[C@H](C)[C@@]3(O)C[C@H](O[C@H]4C[C@H](O)[C@H](O)[C@H](C)O4)[C@H](CC)[C@@H](C)O3)OC(=O)C=CC=C[C@@H]2C)C[C@H]1O[C@H]1C[C@H](O)[C@H](O)[C@H](C)O1`, the Potency in assay [1] was 38500 nM (active); in assay [2], 13700 nM (active); in [3], 18600 nM (active); in [4], 469 nM (active); in assay [5], 526 nM (active); in assay [6], 372 nM (active). The Potency is 685 nM (active) in [7]; 418 nM (active) in assay [8]; 935 nM (active) in [9]; 372 nM (active) in [10]; 21500 nM (active) in [18]; 833 nM (active) in [11]. Moreover, the Potency is 372 nM (active) in [12]; 863 nM (active) in assay [13]; 590 nM (active) in assay [14]; 590 nM (active) in [15]; 9350 nM (active) in assay [16].

For `CC(=CCCC1=CCC(C2=CC(=O)OC2O)OC1O)CCC1=C(C)CCCC1(C)C` (stereo not given), the Potency entry in assay [1], in assay [2], in [3], in [4], in assay [5] and in assay [17] was “inactive” each time. For the same compound, the Potency result in assay [7], in assay [9], in assay [10], in assay [11], in assay [12] and in assay [13] was “inactive” each time. Moreover, the Potency entry in assay [19], in assay [20] and in assay [16] was “inactive” throughout.

As to `C[C@H]([C@H](O)CCC(C)(C)O)[C@H]1CC[C@@]2(O)C3=CC(=O)[C@@H]4C[C@@H](O)[C@@H](O)C[C@]4(C)[C@@H]3CC[C@]12C`, the Potency entry in [1], in [2], in assay [3], in assay [4], in assay [5] and in [6] was “inactive” each time. The Potency result in assay [7], in [9], in assay [10], in assay [18], in [11] and in [12] was “inactive” throughout. Moreover, the Potency entry in [13], in assay [14], in assay [19], in [15] and in assay [16] was “inactive” in each case.

As to `O=C(O)c1cc(Oc2ccc(C(F)(F)F)cc2Cl)ccc1[N+](=O)[O-]`, the Potency entry in [1], in [2], in assay [3], in assay [4], in assay [5] and in [6] was “inactive” in each case. Moreover, the Potency entry in [7], in assay [8], in assay [9], in assay [10], in assay [18] and in assay [11] was “inactive” each time. Besides, the Potency entry in assay [12], in assay [13], in assay [14], in assay [19], in assay [15] and in assay [16] was “inactive” throughout.
